# Measurements: PubChem BioAssay
# Values without a mark were called inactive. Some of the results follow. Active and inactive are the calls of the source.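 How the source made its calls, unless noted: active means inhibition above the hit cutoff set in the earlier primary screen (cut at about 27% in these data); inactive means the rest.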
# What was measured:
# [1] = molecular target: Protein phosphatase methylesterase 1 (Homo sapiens) (UniProt Q9Y570); test: human PME-1 methylesterase inhibition confirmation – biochemical, fluorescence polarization, FP-Rh probe, triplicate (AID 2171); conditions: recombinant PME-1, FP-Rh probe fluorescence polarization; at 5.9 µM; hits give high values;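 further: 0% = enzyme with DMSO and 100% = wells lacking PME-1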
# [2] = molecular target: Nuclear receptor coactivator 3 (Homo sapiens) (UniProt Q9Y6Q9); test: NCOA3 GAL4-fusion reporter inhibition – cell-based, luminescence, quadruplicate, confirmation (AID 588792;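 active means mean inhibition over 43.08%, the solvent-only control mean plus 3 SD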;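 further: 0% = DMSO treated cells and 100% = gossypol at 36 µM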); conditions: HEK293 GAL4-SRC3 luciferase reporter, at 3.6 µM, hits give high values
# [3] = system: transactivating tegument protein VP16 (Human herpesvirus 1), Gal4-VP16 luciferase reporter; test: repression of VP16-driven luciferase reporter – cell-based, luminescence, high throughput, counter-screen for SRC3 inhibitor project (AID 588794; in the data active means inhibition above about 30%); conditions: mammalian cells, at 3.6 µM, hits give high values
# [4] = molecular target: Nuclear receptor coactivator 1 (Homo sapiens) (UniProt Q15788); test: NCOA1 GAL4-fusion reporter inhibition – cell-based, luminescence, quadruplicate, confirmation (AID 588820;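 active means mean inhibition above 46.68%, the untreated control wells mean plus 3 SD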;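 further: 0% = DMSO wells and 100% = gossypol 36 µM treated wells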); conditions: HEK293 GAL4-SRC1 luciferase reporter, at 3.6 µM, hits give high values
# [5] = repression of VP16-driven luciferase reporter – cell-based, luminescence, high throughput, counter-screen for SRC1 inhibitor project (AID 588824; in the data active means inhibition above about 25%); conditions: cell-based VP16 transactivation luciferase luminescence; at 3.6 µM; hits give high values
# [6] = system: transactivating tegument protein VP16 (Human herpesvirus 1); test: compounds suppressing VP16-driven luciferase signal – cell-based, luminescence, single concentration, counter-screen for SRC2 inhibitor project (AID 652007; in the data active means inhibition above about 36%); conditions: cell-based VP16 transactivation luciferase reporter, at 8.9 µM, hits give high values
# [7] = molecular target: Nuclear receptor coactivator 2 (Homo sapiens) (UniProt Q15596); test: inhibition of GAL4-SRC2 driven luciferase expression – cell-based, luminescence, HEK293, triplicate, confirmation (AID 652008;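 active means mean inhibition above 46.5%, the solvent-only control mean plus 3 SD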;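 further: 0% = DMSO-treated cells and 100% = Gossypol at 36 µM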); conditions: HEK293 GAL4-SRC2 luciferase reporter, at 8.9 µM, hits give high values
# [8] = molecular target: Serine protease HTRA1 (Homo sapiens) (UniProt Q92743); test: confirming inhibition of human HTRA1 – biochemical, fluorescence polarization, confirmation (AID 540248;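 active means mean inhibition over three repeats above a set limit taken from the earlier primary screen, cut at about 37% in these data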;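 further: 0% = HTRA1 with DMSO and 100% = wells lacking HTRA1; inhibitors block probe binding so polarization drops and inhibition rises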); conditions: recombinant HTRA1, FP-rhodamine activity-based probe, at 5.96 µM, hits give high values
# [9] = StAR promoter reporter inhibitors, counter-screen for LRH-1 inverse agonist project, cell-based, luminescence, high throughput (AID 651611; in the data active means inhibition above about 28%); conditions: StAR promoter luciferase reporter counterscreen, at 3.6 µM, hits give high values
# [10] = molecular target: Nuclear receptor subfamily 5 group A member 2 (Homo sapiens) (UniProt O00482); test: NR5A2 activity suppression in reporter cells – cell-based, luminescence, confirmation (AID 651613; in the data active means inhibition above about 42%;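 further: HEK293T cells co-transfected with LRH-1 and StAR promoter luciferase reporter; 0% = vehicle wells and 100% = parental cells lacking receptor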); conditions: cell-based LRH-1 luciferase reporter, inverse agonism; at 3.6 µM; hits give high values
# [11] = molecular target: Steroidogenic factor 1 (Homo sapiens) (UniProt Q13285); test: inverse agonism at SF1 nuclear receptor – cell-based, luminescence, high throughput, counter-screen for LRH-1 inverse agonist project (AID 651614; in the data active means inhibition above about 44%;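 further: cells cotransfected with StAR promoter reporter and SF1 expression vector; 0% = vehicle on cells with receptor and 100% = vehicle on cells lacking receptor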); conditions: cell-based SF1 luciferase reporter, at 3.6 µM, hits give high values
# [12] = compounds suppressing VP16-driven luciferase signal – cell-based, luminescence, high throughput, counter-screen for LRH-1 inverse agonist project (AID 651615; in the data active means inhibition above about 33%); conditions: Gal4-VP16 luciferase reporter cells, at 3.6 µM, hits give high values
# [13] = molecular target: Glutathione S-transferase omega-1 (Homo sapiens) (UniProt P78417); test: recombinant GSTO1 blockers, retest – biochemical, fluorescence polarization, triplicate, counter-screen for RBBP9 inhibitor project, confirmation (AID 2176;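 active means inhibition above the primary screen's cutoff, its mean inhibition plus 3 SD, cut at about 35% in these data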;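 further: loss of polarization as inhibitors block binding of rhodamine sulfonate ester activity probe; 0% = GSTO1 with DMSO and 100% = wells lacking GSTO1 enzyme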); conditions: recombinant GSTO1, probe fluorescence polarization; at 5.96 µM; hits give high values
# Glutathione S-transferase omega-1 (Homo sapiens), sequence (P78417 whole entry, looked up): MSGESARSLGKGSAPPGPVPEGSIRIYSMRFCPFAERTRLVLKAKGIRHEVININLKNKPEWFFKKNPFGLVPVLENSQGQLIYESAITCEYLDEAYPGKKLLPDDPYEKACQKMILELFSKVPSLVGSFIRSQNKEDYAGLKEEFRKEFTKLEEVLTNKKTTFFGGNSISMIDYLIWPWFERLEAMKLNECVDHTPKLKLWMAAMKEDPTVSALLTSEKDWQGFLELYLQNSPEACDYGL
# Nuclear receptor subfamily 5 group A member 2 (Homo sapiens), sequence (O00482 whole entry, looked up): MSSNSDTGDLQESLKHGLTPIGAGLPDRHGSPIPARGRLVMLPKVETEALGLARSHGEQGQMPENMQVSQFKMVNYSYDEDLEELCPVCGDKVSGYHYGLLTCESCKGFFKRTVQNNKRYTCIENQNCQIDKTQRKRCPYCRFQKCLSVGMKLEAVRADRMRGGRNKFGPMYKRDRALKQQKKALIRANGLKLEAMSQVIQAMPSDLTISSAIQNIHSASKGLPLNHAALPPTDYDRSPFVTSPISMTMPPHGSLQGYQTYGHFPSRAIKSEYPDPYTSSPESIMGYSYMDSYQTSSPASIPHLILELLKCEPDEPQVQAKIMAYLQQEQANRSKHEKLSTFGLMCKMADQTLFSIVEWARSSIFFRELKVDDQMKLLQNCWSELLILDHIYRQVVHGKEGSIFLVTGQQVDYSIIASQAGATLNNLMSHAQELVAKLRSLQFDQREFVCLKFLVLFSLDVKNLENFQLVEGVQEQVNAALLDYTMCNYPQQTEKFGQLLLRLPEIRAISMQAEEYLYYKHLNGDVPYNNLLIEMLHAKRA
# Steroidogenic factor 1 (Homo sapiens), sequence (Q13285 whole entry, looked up, the tested form may be a part): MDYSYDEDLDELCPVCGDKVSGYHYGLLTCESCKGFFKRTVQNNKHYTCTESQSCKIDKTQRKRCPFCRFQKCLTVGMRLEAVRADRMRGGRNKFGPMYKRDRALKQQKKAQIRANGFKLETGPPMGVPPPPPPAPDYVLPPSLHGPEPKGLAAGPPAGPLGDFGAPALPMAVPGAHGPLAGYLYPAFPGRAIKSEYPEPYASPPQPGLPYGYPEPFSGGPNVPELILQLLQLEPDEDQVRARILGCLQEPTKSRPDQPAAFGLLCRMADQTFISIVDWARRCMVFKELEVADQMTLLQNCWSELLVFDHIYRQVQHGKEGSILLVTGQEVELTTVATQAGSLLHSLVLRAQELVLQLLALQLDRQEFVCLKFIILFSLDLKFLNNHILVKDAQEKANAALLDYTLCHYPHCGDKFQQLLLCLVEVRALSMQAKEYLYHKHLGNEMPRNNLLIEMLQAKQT
# Nuclear receptor coactivator 3 (Homo sapiens), sequence (Q9Y6Q9 whole entry, looked up, the tested form may be a part): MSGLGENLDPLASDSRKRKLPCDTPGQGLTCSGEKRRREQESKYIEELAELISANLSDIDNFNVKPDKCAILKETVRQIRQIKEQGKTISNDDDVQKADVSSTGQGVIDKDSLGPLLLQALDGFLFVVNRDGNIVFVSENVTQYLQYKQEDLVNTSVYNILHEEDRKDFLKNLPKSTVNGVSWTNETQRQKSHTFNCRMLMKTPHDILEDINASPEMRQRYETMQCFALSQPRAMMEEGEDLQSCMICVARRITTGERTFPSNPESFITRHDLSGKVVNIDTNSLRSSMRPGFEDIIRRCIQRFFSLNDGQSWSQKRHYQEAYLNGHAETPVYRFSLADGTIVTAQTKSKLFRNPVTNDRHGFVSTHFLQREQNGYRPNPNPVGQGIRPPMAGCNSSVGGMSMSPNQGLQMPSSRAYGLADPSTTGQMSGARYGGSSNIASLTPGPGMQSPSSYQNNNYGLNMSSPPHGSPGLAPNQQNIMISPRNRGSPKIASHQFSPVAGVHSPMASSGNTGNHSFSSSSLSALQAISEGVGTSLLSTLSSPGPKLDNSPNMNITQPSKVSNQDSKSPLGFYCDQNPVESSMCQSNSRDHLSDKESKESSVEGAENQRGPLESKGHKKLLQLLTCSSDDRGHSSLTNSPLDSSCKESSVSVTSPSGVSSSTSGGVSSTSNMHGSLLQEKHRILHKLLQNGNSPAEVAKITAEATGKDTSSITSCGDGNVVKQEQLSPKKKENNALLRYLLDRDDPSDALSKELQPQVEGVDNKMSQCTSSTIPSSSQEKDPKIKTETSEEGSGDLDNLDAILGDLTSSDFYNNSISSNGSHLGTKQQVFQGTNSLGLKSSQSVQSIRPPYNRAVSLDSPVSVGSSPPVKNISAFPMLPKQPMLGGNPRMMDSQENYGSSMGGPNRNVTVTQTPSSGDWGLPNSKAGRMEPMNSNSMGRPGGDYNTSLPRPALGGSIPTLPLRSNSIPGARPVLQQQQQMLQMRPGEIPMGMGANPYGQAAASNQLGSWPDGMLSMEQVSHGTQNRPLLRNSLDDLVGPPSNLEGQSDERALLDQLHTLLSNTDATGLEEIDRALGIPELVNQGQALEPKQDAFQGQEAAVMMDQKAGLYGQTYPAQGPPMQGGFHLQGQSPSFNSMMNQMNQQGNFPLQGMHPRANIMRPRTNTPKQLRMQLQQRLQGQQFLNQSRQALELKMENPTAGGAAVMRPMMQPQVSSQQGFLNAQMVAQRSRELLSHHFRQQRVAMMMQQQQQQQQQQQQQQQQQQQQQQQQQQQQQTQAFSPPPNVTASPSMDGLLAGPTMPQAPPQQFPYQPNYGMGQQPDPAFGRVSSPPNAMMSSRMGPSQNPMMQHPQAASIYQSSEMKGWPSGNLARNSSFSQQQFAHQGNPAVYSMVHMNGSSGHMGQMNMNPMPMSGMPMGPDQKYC
# Nuclear receptor coactivator 1 (Homo sapiens), sequence (Q15788 whole entry, looked up, the tested form may be a part): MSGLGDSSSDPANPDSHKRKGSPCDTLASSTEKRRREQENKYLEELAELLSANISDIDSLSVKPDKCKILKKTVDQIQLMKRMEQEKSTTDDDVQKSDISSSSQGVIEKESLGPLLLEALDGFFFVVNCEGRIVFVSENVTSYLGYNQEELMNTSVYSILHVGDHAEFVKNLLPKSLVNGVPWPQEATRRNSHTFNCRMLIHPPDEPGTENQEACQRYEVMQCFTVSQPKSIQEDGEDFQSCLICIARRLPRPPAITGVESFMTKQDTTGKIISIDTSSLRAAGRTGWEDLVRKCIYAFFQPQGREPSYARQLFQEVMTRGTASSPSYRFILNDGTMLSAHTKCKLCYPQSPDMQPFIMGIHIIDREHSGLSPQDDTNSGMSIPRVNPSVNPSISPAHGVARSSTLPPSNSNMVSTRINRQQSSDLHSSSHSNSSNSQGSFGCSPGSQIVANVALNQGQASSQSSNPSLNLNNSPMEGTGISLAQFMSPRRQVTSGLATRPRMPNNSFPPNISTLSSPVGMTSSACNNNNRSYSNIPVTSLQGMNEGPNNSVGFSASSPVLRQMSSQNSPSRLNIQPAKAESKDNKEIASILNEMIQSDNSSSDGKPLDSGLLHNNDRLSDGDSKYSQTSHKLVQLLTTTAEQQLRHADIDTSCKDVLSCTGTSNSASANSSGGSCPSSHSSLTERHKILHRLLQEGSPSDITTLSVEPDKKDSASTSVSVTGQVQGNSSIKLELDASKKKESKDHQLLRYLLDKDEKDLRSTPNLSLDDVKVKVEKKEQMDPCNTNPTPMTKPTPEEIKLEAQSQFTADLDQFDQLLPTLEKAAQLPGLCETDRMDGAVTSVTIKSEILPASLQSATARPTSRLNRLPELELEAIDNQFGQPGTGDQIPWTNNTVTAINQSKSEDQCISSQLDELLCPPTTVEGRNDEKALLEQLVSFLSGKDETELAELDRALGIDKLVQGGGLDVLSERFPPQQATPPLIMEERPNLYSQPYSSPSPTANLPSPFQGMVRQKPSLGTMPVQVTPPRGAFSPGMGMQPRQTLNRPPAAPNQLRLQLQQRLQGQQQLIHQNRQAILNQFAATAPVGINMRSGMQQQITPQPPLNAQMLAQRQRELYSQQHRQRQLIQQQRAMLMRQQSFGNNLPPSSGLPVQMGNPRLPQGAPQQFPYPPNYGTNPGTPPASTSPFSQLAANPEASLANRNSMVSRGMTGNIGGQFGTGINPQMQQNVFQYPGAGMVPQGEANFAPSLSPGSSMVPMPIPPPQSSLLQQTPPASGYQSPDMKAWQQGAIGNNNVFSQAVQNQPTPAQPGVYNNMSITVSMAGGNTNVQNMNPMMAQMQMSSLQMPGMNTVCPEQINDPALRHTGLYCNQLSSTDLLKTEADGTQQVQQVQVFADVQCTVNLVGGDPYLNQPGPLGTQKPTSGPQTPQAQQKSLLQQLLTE
# Protein phosphatase methylesterase 1 (Homo sapiens), sequence (Q9Y570 whole entry, looked up, the tested form may be a part): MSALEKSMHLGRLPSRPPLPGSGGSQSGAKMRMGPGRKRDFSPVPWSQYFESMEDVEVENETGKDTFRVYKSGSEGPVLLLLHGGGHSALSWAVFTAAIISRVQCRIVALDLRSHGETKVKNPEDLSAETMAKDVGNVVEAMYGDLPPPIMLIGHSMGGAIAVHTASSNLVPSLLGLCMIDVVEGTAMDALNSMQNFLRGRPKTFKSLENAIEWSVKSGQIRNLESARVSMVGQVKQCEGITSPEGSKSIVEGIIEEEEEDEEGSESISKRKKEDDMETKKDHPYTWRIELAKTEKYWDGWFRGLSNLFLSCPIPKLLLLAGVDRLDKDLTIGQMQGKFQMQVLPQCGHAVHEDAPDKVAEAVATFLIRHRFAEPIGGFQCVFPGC
compound,measurement,setting,value
COC(=O)c1cc(C)nc2c1C(=O)C(=O)C=C2N1CCOCC1,inhibition,[1],40% (active)
same,inhibition,[2],69.5% (active)
same,inhibition,[3],54.7% (active)
same,inhibition,[4],-43.5%
same,inhibition,[5],52.3% (active)
same,inhibition,[6],54.2% (active)
same,inhibition,[7],99.2% (active)
Cc1ccsc1/C=N/n1c(-c2cc(-c3ccccc3)n[nH]2)n[nH]c1=S,inhibition,[1],22%
CCCCN(CCCC)CCNC(=O)c1cn(CC)c2ccc(S(=O)(=O)N3CCc4ccccc4C3)cc2c1=O,inhibition,[1],48.8% (active)
CCC(=O)Nc1nc(C)c(-c2csc(Nc3cccc(O)c3)n2)s1,inhibition,[1],20%
same,inhibition,[2],16.5%
same,inhibition,[3],47.6% (active)
Cc1ccc(Nc2nc(-c3ccc(O)cc3O)cs2)nc1,inhibition,[1],34% (active)
same,inhibition,[8],50.7% (active)
Cc1cc(C)nc(SCc2ccc(C(=O)N/N=C/c3cccc(O)c3O)cc2)n1,inhibition,[1],-47%
same,inhibition,[2],28.5%
same,inhibition,[3],38.9% (active)
same,inhibition,[4],27.1%
same,inhibition,[5],23.9%
Cc1ccc(C(C)C)c(OCc2ccc(C(=O)N/N=C/c3cccc(O)c3O)cc2)c1,inhibition,[1],-4.31%
same,inhibition,[2],56.2% (active)
same,inhibition,[3],32.4% (active)
same,inhibition,[4],40.4%
same,inhibition,[5],27.9% (active)
same,inhibition,[6],34.8%
same,inhibition,[7],83.9% (active)
Nc1c(C(=O)Nc2ccc(Br)cc2)sc2nc(-c3ccco3)ccc12,inhibition,[1],34.4% (active)
O=C1C(Nc2ccccc2)=C/C(=N/S(=O)(=O)c2cccs2)c2ccccc21,inhibition,[1],35.5% (active)
same,inhibition,[2],79.7% (active)
same,inhibition,[3],59.4% (active)
same,inhibition,[4],44.6%
same,inhibition,[5],75.7% (active)
COc1ccc(/C=N/NC(=S)Nc2ccccc2[N+](=O)[O-])cc1O,inhibition,[1],43.4% (active)
same,inhibition,[2],-21.4%
same,inhibition,[3],-47%
same,inhibition,[4],-91.8%
same,inhibition,[5],-70%
COc1cccc(N2CCN(c3ncnc4c3[nH]c3ccc(F)cc34)CC2C)c1 (centres undefined),inhibition,[1],26.7% (active)
same,inhibition,[2],95.2% (active)
same,inhibition,[3],93.4% (active)
same,inhibition,[4],86.7% (active)
same,inhibition,[5],91.8% (active)
same,inhibition,[9],93.4% (active)
same,inhibition,[10],108% (active)
same,inhibition,[11],97.8% (active)
same,inhibition,[12],97.2% (active)
same,inhibition,[6],95.4% (active)
same,inhibition,[7],99.5% (active)
CCn1nc([N+](=O)[O-])c(C(C#N)c2nc3cc(C(F)(F)F)ccc3s2)c(Cl)c1=O (centres undefined),inhibition,[1],67.1% (active)
same,inhibition,[2],10.4%
same,inhibition,[3],12.3%
Nc1ccc2c(c1)C(=O)C(=O)c1ccccc1-2,inhibition,[1],36.4% (active)
same,inhibition,[2],96.7% (active)
same,inhibition,[3],95.3% (active)
same,inhibition,[4],87% (active)
same,inhibition,[5],93% (active)
same,inhibition,[9],98.5% (active)
same,inhibition,[10],110% (active)
same,inhibition,[11],98.9% (active)
same,inhibition,[12],99.1% (active)
same,inhibition,[6],97% (active)
same,inhibition,[7],98.8% (active)
COc1ccc(O)c(/C=N/NC(=S)Nc2cccc(S(=O)(=O)N(C)C)c2)c1,inhibition,[1],25.4%
same,inhibition,[2],24.6%
same,inhibition,[3],26.2%
COc1ccc(OC)c2[nH]c(C(=O)N/N=C/c3ccccc3O)cc12,inhibition,[1],-0.45%
same,inhibition,[2],30.1%
same,inhibition,[3],39.2% (active)
O=c1c2ccccc2nc(N/N=C/c2c(O)ccc3ccccc23)n1O,inhibition,[1],43.9% (active)
same,inhibition,[2],55.4% (active)
same,inhibition,[3],78.8% (active)
same,inhibition,[4],20.9%
same,inhibition,[5],76.4% (active)
same,inhibition,[9],81.4% (active)
same,inhibition,[10],101% (active)
same,inhibition,[11],90.2% (active)
same,inhibition,[12],78.3% (active)
Clc1ccc2[nH]c3c(c2c1)CCc1cn[nH]c1-3,inhibition,[1],21.1%
Nc1c(Cl)cc(-c2[nH]c3cc(C(=O)NCCO)ccc3c(=O)c2O)cc1Cl,inhibition,[1],-9.64%
CCOc1cc(/C=C/c2ccc3cccc([N+](=O)[O-])c3n2)cc(Cl)c1O,inhibition,[1],-9.78%
O=[N+]([O-])c1ccc(-c2nc(-c3cccs3)c(-c3cccs3)[nH]2)cc1,inhibition,[1],21.5%
same,inhibition,[9],15.5%
same,inhibition,[10],59.5% (active)
same,inhibition,[11],50.8% (active)
same,inhibition,[12],-8.61%
O=C1OC(Nc2cc(Br)cc3cccnc23)c2ccccc21 (centres undefined),inhibition,[1],6.18%
same,inhibition,[9],16.4%
same,inhibition,[10],25.9%
same,inhibition,[11],31.6%
same,inhibition,[12],13.6%
CC1C(=O)Nc2ccccc2N1C(=O)c1ccc(F)cc1F (centres undefined),inhibition,[13],5.92%
COc1ccc(N2CCN(c3ncnc4c3[nH]c3ccccc34)CC2)cc1,inhibition,[1],28% (active)
same,inhibition,[4],3.21%
same,inhibition,[5],24.6%
Fc1ccc2[nH]c3c(N4CCN(c5ccccc5)CC4)ncnc3c2c1,inhibition,[1],26.3% (active)
same,inhibition,[4],2.85%
same,inhibition,[5],15.6%
C(=N\Nc1nc2ccccc2[nH]1)/c1cccc2cccnc12,inhibition,[1],60.2% (active)
same,inhibition,[2],44.8% (active)
same,inhibition,[3],8.83%
same,inhibition,[9],49.4% (active)
same,inhibition,[10],74% (active)
same,inhibition,[11],64.3% (active)
same,inhibition,[12],23.9%
